Screening data (PubChem BioAssay)
Most compounds without a hit are left out; they make up all but 1.1% or so of the library.
IDE cell inh: human IDE inhibitors in live cells, primary screen, fluorescence polarization, HEK cells, FAbetaB substrate; Insulin-degrading enzyme (Homo sapiens), P14735; FAbetaB cleavage; inhibition, % at 5.59 µM; 320,000 tested, 0.41% active;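 active means percent inhibition above the average of all tested compounds plus 3 SD, set per screening campaign, cut at about 16% in these data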;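 further: IDE supplied by intact live HEK cells; FP after avidin binding of uncleaved biotin substrate so inhibition keeps polarization high; 0% = DMSO wells and 100% = 60 µM reference IDE inhibitor Ii1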
LANA-H2A inh: blockers of LANA interaction with H2A/H2B – biochemical, FP readout, HTS, primary screen | Protein LANA1 (Human herpesvirus 8 type P (isolate GK18)), Q9QR71 | AID 2629, 2010 | cell-free LANA-H2A/H2B peptide, fluorescence polarization | inhibition, % (test concentration not listed) | 320,000 tested, 0.6% active; in the data active means inhibition mostly above about 10%, no sharp cut-off; inactive means mostly below about 6.7%
Target sequence (Q9QR71 whole entry, looked up): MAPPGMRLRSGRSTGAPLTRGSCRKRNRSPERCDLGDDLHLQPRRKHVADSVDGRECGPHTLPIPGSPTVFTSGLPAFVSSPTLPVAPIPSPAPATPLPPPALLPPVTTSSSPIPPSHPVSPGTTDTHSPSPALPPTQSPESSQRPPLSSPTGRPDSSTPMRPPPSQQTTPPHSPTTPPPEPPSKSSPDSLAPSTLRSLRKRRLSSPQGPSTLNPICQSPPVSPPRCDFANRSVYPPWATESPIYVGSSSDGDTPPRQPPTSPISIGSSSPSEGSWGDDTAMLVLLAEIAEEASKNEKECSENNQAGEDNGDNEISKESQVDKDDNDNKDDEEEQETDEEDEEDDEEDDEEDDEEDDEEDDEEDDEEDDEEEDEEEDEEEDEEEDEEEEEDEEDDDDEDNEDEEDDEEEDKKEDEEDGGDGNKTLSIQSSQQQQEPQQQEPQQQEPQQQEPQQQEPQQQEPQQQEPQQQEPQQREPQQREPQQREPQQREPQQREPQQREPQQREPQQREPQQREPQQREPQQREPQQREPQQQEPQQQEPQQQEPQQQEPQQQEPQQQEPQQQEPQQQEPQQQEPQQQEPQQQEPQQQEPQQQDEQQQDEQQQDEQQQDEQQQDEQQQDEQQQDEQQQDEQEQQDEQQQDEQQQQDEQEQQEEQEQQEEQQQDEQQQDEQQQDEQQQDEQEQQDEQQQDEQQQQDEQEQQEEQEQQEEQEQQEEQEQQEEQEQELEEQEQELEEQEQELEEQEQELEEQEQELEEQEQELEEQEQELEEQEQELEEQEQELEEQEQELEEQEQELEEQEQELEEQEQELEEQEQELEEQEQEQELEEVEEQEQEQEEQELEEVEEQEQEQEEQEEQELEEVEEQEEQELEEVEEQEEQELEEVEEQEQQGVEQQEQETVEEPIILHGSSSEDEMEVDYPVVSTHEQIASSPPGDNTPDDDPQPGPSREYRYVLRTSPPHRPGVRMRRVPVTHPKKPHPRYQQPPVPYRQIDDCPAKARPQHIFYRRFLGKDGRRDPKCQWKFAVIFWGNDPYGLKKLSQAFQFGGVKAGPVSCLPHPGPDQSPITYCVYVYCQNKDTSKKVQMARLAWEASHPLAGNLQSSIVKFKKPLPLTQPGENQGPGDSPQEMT
HDAC3 inh: HDAC3 deacetylase inhibitors, primary screen, biochemical, fluorescence, cell-free homogeneous; recombinant HDAC3, fluorogenic peptide/trypsin coupled; 320,000 tested, 0.15% active; Histone deacetylase 3 (Homo sapiens), O15379; inhibition, % at 8.3 µM; in the data active means inhibition above about 26%, passing the limit was not always enough
IDE cell activ: human IDE activators in live cells, primary screen, fluorescence polarization, HEK cells, FAbeta-B substrate | activation, % at 5.96 µM | FAbeta-B cleavage; 0% vehicle, 100% cell-free pure enzyme wells | AID 493087, 2011 | 340,000 tested, 0.073% active;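 active means activation above the mean of all tested compounds plus 3 SD, set per screening campaign, cut at about 17% in these data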
Numbers without * were called inactive; i = inactive; nt = not tested or not shown; + = active, no number; ! = not active in a repeat.

SMILES | IDE cell inh | LANA-H2A inh | HDAC3 inh | IDE cell activ
CCOC(=O)c1ccc2c(c1)nc(SC(C)C(=O)NCC1CCCO1)n2CC (stereo not drawn) | -1 | 5 | -1 | 1
Cc1ccc(S(=O)(=O)N2CCCCC2)cc1NC(=O)c1nn(C)c(=O)c2ccccc12 | nt | nt | nt | 4
CC(Sc1ccsc1[N+](=O)[O-])C(=O)NCc1ccccc1 (stereo not drawn) | -10 | 22* | -6 | nt
Cc1ccc(C2=NNC(=O)C(c3c[nH]c4ccccc34)C2)cc1 (stereo not drawn) | 1 | -1 | -1 | 4
CCOC(=O)c1oc2cc(O)cc(C)c2c(=O)c1-c1cscn1 | 1 | 26* | 3 | 1
CCOC(=O)c1cnc2ccc(Br)cc2c1NCCO | -3 | -2 | 0 | 3
Cn1cc(/C=N\NC(=O)c2cccs2)c2ccccc21 | -3 | 17* | 4 | 6
O=C(NCCCN1CCCC1)Nc1cccc2ccccc12 | 1 | 14* | -9 | 0
COc1cc(OC)cc(-c2cc3ccccc3c(=O)o2)c1 | 5 | 70* | -7 | -3
O=C(CN1CCN(c2ccccc2F)CC1)NCc1ccccc1 | 1 | 33* | -3 | 1
Cc1cc(-c2ccccc2)nc2c(Br)c(=O)[nH]n12 | 6 | 13* | 0 | 2
CN(C)C(CNC(=O)c1ccc(Cl)c(S(=O)(=O)N2CCCCCC2)c1)c1ccccc1 (stereo not drawn) | 3 | 15* | 5 | 3
CN(C(=O)COC(=O)c1cc(=O)[nH]c2ccccc12)c1ccccc1 | -3 | 2 | -3 | 6
O=C(O)c1ccc(Cl)c(S(=O)(=O)Nc2cccc(C(=O)Nc3cccc(C(F)(F)F)c3)c2)c1 | 1 | 70* | 5 | 3
Cc1cc(NC(=O)Cc2ccsc2)ccc1Br | -5 | -2 | 6 | 2
O=C(N/N=C/c1ccc([N+](=O)[O-])s1)c1ccccc1 | 9 | 5 | -1 | 1
CC(C)(C)c1cc[n+](-c2[nH]c(=O)sc2/C=N/NC([S-])=Nc2ccccc2)cc1 | 4 | 42* | 2 | -4
CC(C)(C)c1ccc(/C=C2\CCn3c2nc2cc(C(=O)O)ccc2c3=O)cc1 | -7 | -4 | 4 | 3
Cc1c(C(C)NC(=O)c2cc(COc3cccc4cnccc34)on2)cnn1C (stereo not drawn) | 1 | 25* | -20 | 0
Cc1cccc([N+](=O)[O-])c1NC(=O)CSc1nnc2ccccn12 | -3 | 2 | 4 | -1
CN(Cc1c(C(=O)N2CCCCCCC2)nc2ccc(Cl)cn12)C1CCOC1 (stereo not drawn) | nt | 19* | -1 | 1
CC(C)(C)C(=O)NCCc1nc(-c2ccccc2)no1 | 1 | -1 | 3 | 1
CCCC(=O)c1c(NCCO)cc(C)oc1=O | -3 | 1 | 1 | 7
Nc1ccccc1NC(=O)c1ccccc1 | -2 | 3 | 75* | 4
CC(C)(C)c1cc(-c2nc(N)nc(N)n2)c(O)c(C(C)(C)C)c1 | -7 | 5 | 29* | 16
SMILES | IDE cell inh | LANA-H2A inh | HDAC3 inh | IDE cell activ
CCC(C)NC(=O)c1ccccc1NC(=O)Nc1ccccc1 (stereo not drawn) | 10 | 16* | 0 | -4
O=C(COC(=O)C1CCC(=O)N1)Nc1cccc([N+](=O)[O-])c1 (stereo not drawn) | 4 | 3 | -4 | -3
CCn1c(CCNC(=O)c2cccs2)nnc1SCC(=O)c1ccc(OC)cc1 | 3 | 1 | 27* | 2
Cc1ccc(NC(=O)NNC(=O)c2cccs2)cc1 | 1 | 6 | 1 | 1
Cn1c(=O)c2c([nH]c(=S)n2CCCc2ccccc2)n(C)c1=O | 7 | 0 | 41* | -16
COc1ccc(CC(=O)OC(C)C(=O)NC2CCCCC2C)cc1 (stereo not drawn) | nt | nt | nt | 2
COc1c(C(CC(C)C)OC(C)=O)ccc2c1C(=O)OCc1cc(C)cc(O)c1O2 (stereo not drawn) | 2 | 8 | 34* | 5
COc1cc(CCC(=O)OCC(=O)N2CCc3ccccc32)cc(OC)c1OC | 2 | 0 | 5 | 3
CCCCCCc1cc2cc(S(=O)(=O)c3ccc(Cl)cc3)c(=O)oc2cc1O | 9 | -5 | -11 | -2
Cc1ccc(N(CC2=NCCN2)c2cccc(O)c2)cc1 | 0 | 23*! | -1 | 1
COc1ccc(C2=CC(c3ccc(Cl)cc3)n3cnnc3N2)cc1OC (stereo not drawn) | 9 | -1 | 6 | -6
COc1ccc(Cl)cc1C(=O)NCCCSc1ccccc1 | 5 | 1 | 1 | -1
O=C(CC1SC(=O)N(c2ccccc2)C1=O)Nc1ccc(Cl)cc1 (stereo not drawn) | 8 | -3 | 45* | 1
CC(=O)Nc1ccc(NC(=O)CSc2nnc(-c3ccco3)o2)cc1 | -3 | 20* | 1 | -2
CCc1c(C)nc2[nH]ncn2c1=O | nt | nt | nt | -1
Cc1ccc(NC(=O)COC(=O)C2CSC3(C)CCC(=O)N23)cc1S(=O)(=O)N1CCOCC1 (stereo not drawn) | 5 | -5 | -1 | 4
O=C(Cn1c2ccccc2c(=O)c2ccccc21)N/N=C/c1cc([N+](=O)[O-])ccc1N1CCCCCC1 | 1 | 2 | -3 | 4
O=C(Nc1ncc2c(n1)CC(c1ccco1)CC2=O)c1ccccc1 (stereo not drawn) | 4 | 44* | -4 | 0
COc1ccccc1N1CCN(S(=O)(=O)CCNC(=O)CC2CCCCC2)CC1 | 4 | 7 | -11 | -3
CCCCN(C(=O)CCCc1nc2ccccc2s1)c1c(N)n(CC(C)C)c(=O)[nH]c1=O | 0 | 176* | -5 | -6
Nc1nnnn1/N=C/c1cc(Cl)ccc1O | 9 | 3 | -4 | -9
O=[N+]([O-])c1ccc(C(=S)N2CCCC2)cc1 | 5 | + | 7 | 2
Cn1nc(-c2ccccc2)c2ncc(C(F)(F)F)cc21 | 1 | -5 | -7 | 6
Cc1ccc(N2CCN(/N=C/c3sccc3C)CC2)cc1 | 3 | -2 | -1 | 5
CCCCCCCCCCC[N+](C)(C)CC/C=C1/c2ccccc2Sc2ccc(Cl)cc21 | -9 | 1 | 32* | 11
CC(=O)N1CCN(C(=O)c2c(-c3ccccc3)noc2C)CC1 | 5 | 22* | -3 | 7
O=C(c1cc[n+]([O-])cc1)N1CCCC(N2CCN(c3cccc(C(F)(F)F)c3)CC2)C1 (stereo not drawn) | 3 | 21* | 0 | 0
CCOC(=O)C1CCCN(C(=O)c2cc(S(=O)(=O)N3CCCCC3)ccc2C)C1 (stereo not drawn) | -1 | -4 | 3 | -6
Cc1ccc(C)c(N(CC(=O)NCc2ccco2)C(=O)CCC(=O)Nc2nccs2)c1 | 1 | 5 | 1 | -1
CC(C)CN1CCN(Cc2ccc(CN3CCCCC3)s2)CC1CCO (stereo not drawn) | 0 | 41* | 4 | 3
